Measured values: PubChem BioAssay (NCI)
This is part of a sample that, as a whole, favours compounds with a hit. Of some 83,000 tested, about 20% had one in any assay.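 Compound tested at a single concentration for 48 hours in 96-well plates; a percent growth value below 10 was scored as active.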 Values without a mark were called inactive. The source made the active and inactive calls.

Each compound was assayed on OVCAR-5 ovarian (assay: NCI-60 one-dose screen, 48 h (100 = growth as untreated, 0 = no growth, -100 = all killed)). Details: 10 µM unless noted.

Row | Compound | growth
1 | COc1ccc(OC)c(-c2ccc(-c3ccccc3N)c3[nH]c4ccccc4c23)c1 | 110%
2 | COc1ccc(S(=O)(=O)Nc2cc(/C=C\c3cc(OC)c(OC)c(OC)c3)cc(OC)c2OC)cc1OC | 30.8%
3 | Cc1cc(NC(=O)COC(=O)c2sc3cc(F)ccc3c2Cl)no1 | 100%
4 | Nc1c(C(=O)Nc2cccc(C(F)(F)F)c2)sc2nc3c(cc12)C(O)CCC3 (stereo not given) | 53.5%
5 | CC(=O)C1CCC(C)=CC1=O (stereo not given) | 103%
6 | COc1ccc(-c2nc3sccn3c2-c2ccnc(NCCCNS(=O)(=O)c3ccc(F)cc3)n2)cc1 | 77%
7 | COc1cc(-c2csc(NC(=O)Nc3ccc(Cl)cc3Cl)n2)cc(OC)c1OC | 75.8%
8 | CCSc1nnc(Nc2ccc(C(C)C)cc2)s1 | 87.1%
9 | CCOC(=O)CC/C(C)=N\Nc1ccc([N+](=O)[O-])cc1 | 84.3%
10 | Cc1ccc2c(c1)C(=O)C(c1c(-c3[nH]c(=O)c4ccc(C)cc4c3O)c(O)c3ccccc3c1O)=NC2=O | 66.4%
11 | CN(C)CCCNC(=O)C(c1ccccc1)c1ccccc1 | 111%
12 | COc1ccc(-c2nnc(COc3ccc(NC(=O)Nc4ccc(Cl)c(C(F)(F)F)c4)cc3F)o2)cc1 | 8.75% (active)
13 | O=c1oc2cc(OS(=O)(=O)c3ccc(F)cc3)ccc2c2c1CCCCC2 | 66.2%
14 | Nc1nc(-c2ccccc2)cs1 | 98.7%
15 | COc1ccc(C(=O)/C=C/c2cccc([N+](=O)[O-])c2)c(OC)c1 | 41.9%
16 | C=CCOc1cccc(/C=C/C(=O)c2sc(Nc3cccnc3)nc2C)c1 | 108%
17 | Cc1cc(Nc2nc(C(=O)Nc3ccccc3)nc3ccccc23)n[nH]1 | 82.2%
18 | CC1CCN(C(=O)CSc2nc3sc4c(c3c(=O)[nH]2)CCCC4)CC1 | 102%
19 | COc1ccc(-c2nc(-c3nc4ccc(F)cc4[nH]3)cc3c2[nH]c2ccccc23)cc1 | 77.8%
20 | CC/C=C\C[C@H](O)C/C=C1/C(=O)C(Cl)=C[C@@H]1C/C=C\CCCC(=O)O | 97.1%
21 | O=c1[nH]c2ccccc2cc1-c1nnc(Cc2ccccc2)o1 | 120%
22 | COc1ccc(C2CC(c3cccs3)=NN2c2ccc(S(=O)(=O)NC(=O)Nc3ccc(C)cc3)cc2)cc1 (stereo not given) | 115%
23 | CCSc1nnc(NC(=O)COc2ccc(Cl)cc2C)s1 | 96.2%
24 | COc1ccc(Cn2c(SC)nc(=O)n(Cc3ccc(Cl)cc3)c2=O)cc1 | 92.1%
25 | O=C(Nc1ccc(Br)c(Cl)c1)c1cc(F)ccc1O | 24.4%
26 | O=C(CCl)NCCNc1nccc(Nc2ccc(S(=O)(=O)Nc3ccccn3)cc2)n1 | 15.7%

Each compound was assayed on OVCAR-4 ovarian in the same assay as above. Details: 10 µM unless noted.

Row | Compound | growth
27 | O=S(=O)(NCCCNc1cc(-c2cn(-c3ccccc3)nc2-c2cccc(O)c2)ccn1)c1ccc(Cl)cc1 | 34.7%
28 | COc1ccc(-c2nc3sccn3c2-c2ccnc(NCCCNS(=O)(=O)c3ccc(C)cc3)n2)cc1 | 42.9%
29 | O=C1c2ccccc2C(=O)c2c1oc1oc3c(c(=O)c21)c(=O)n(-c1ccccc1)c1ccccc31 | 18.8%
30 | C#CCC1(c2ccc(F)c(F)c2)NS(=O)(=O)c2ccccc21 (stereo not given) | 105%
31 | Cc1nc(Nc2cccnc2)sc1C(=O)/C=C/c1ccc(F)cc1 | 63.8%
32 | CCC#CC[C@H]1C/C=C2/C(=O)C=C[C@@H]2C/C=C\CCCC(=O)O1 | 40.1%
33 | CNC(=O)Cc1nc(-c2cccc(NS(=O)(=O)c3c(F)cccc3F)c2F)c(-c2ccnc(Nc3ccccc3)n2)s1 | 124%
34 | CC(=O)Nc1ccc2c(c1)/C(=C\C=C/c1ccc([N+](C)(C)C)cc1)c1ccccc1-2 | 28.1%
35 | COc1cc(OC)cc(-c2n[nH]nc2-c2ccc3c(c2)OCO3)c1 | 52.5%
36 | O=C1CCC/C=C\C[C@H]2C=CC(=O)/C2=C/C[C@H](C/C=C\CC(F)(F)F)O1 | 20.6%
37 | O=C(Nc1cccc(Cl)c1)c1cc([N+](=O)[O-])ccc1O | 46.1%
38 | O=C1N=C(c2c(-c3[nH]c(=O)c4ccc(Br)cc4c3O)c(O)c3ccccc3c2O)C(=O)c2cc(Br)ccc21 | -59.7% (active)
39 | COc1cc(-n2nc(C(=O)Nc3ccc(C(=O)O)cc3)nc2-c2ccccc2)cc(OC)c1OC | 110%
40 | COc1ccc(OC)c(-c2ccc(-c3ccccc3N)c3[nH]c4ccccc4c23)c1 | 69.6%
41 | COc1ccc(S(=O)(=O)Nc2cc(/C=C\c3cc(OC)c(OC)c(OC)c3)cc(OC)c2OC)cc1OC | 39.7%
42 | Cc1cc(NC(=O)COC(=O)c2sc3cc(F)ccc3c2Cl)no1 | 105%
43 | Nc1c(C(=O)Nc2cccc(C(F)(F)F)c2)sc2nc3c(cc12)C(O)CCC3 (stereo not given) | 58.5%
44 | CC(=O)C1CCC(C)=CC1=O (stereo not given) | 107%
45 | COc1ccc(-c2nc3sccn3c2-c2ccnc(NCCCNS(=O)(=O)c3ccc(F)cc3)n2)cc1 | 17.1%
46 | COc1cc(-c2csc(NC(=O)Nc3ccc(Cl)cc3Cl)n2)cc(OC)c1OC | 55.5%

Row | Compound | growth
47 | CCSc1nnc(Nc2ccc(C(C)C)cc2)s1 | 84%
48 | CCOC(=O)CC/C(C)=N\Nc1ccc([N+](=O)[O-])cc1 | 77.2%
49 | Cc1ccc2c(c1)C(=O)C(c1c(-c3[nH]c(=O)c4ccc(C)cc4c3O)c(O)c3ccccc3c1O)=NC2=O | 25.2%
50 | CN(C)CCCNC(=O)C(c1ccccc1)c1ccccc1 | 118%
51 | COc1ccc(-c2nnc(COc3ccc(NC(=O)Nc4ccc(Cl)c(C(F)(F)F)c4)cc3F)o2)cc1 | 20.2%
52 | O=c1oc2cc(OS(=O)(=O)c3ccc(F)cc3)ccc2c2c1CCCCC2 | 58.1%
53 | Nc1nc(-c2ccccc2)cs1 | 102%
54 | COc1ccc(C(=O)/C=C/c2cccc([N+](=O)[O-])c2)c(OC)c1 | 26.6%
55 | C=CCOc1cccc(/C=C/C(=O)c2sc(Nc3cccnc3)nc2C)c1 | 69.5%
56 | Cc1cc(Nc2nc(C(=O)Nc3ccccc3)nc3ccccc23)n[nH]1 | 44.6%
57 | CC1CCN(C(=O)CSc2nc3sc4c(c3c(=O)[nH]2)CCCC4)CC1 | 108%
58 | COc1ccc(-c2nc(-c3nc4ccc(F)cc4[nH]3)cc3c2[nH]c2ccccc23)cc1 | 45.8%
59 | CC/C=C\C[C@H](O)C/C=C1/C(=O)C(Cl)=C[C@@H]1C/C=C\CCCC(=O)O | 63.2%
60 | O=c1[nH]c2ccccc2cc1-c1nnc(Cc2ccccc2)o1 | 61.3%
61 | COc1ccc(C2CC(c3cccs3)=NN2c2ccc(S(=O)(=O)NC(=O)Nc3ccc(C)cc3)cc2)cc1 (stereo not given) | 106%
62 | CCSc1nnc(NC(=O)COc2ccc(Cl)cc2C)s1 | 107%
63 | COc1ccc(Cn2c(SC)nc(=O)n(Cc3ccc(Cl)cc3)c2=O)cc1 | 98%
64 | O=C(Nc1ccc(Br)c(Cl)c1)c1cc(F)ccc1O | 12.4%
65 | O=C(CCl)NCCNc1nccc(Nc2ccc(S(=O)(=O)Nc3ccccn3)cc2)n1 | 29.4%
